A short description of assay [1]: NCI Yeast Anticancer Drug Screen. Data for the rad50 strain (AID 155).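 Further: 0% = growth of vehicle-only cultures of the same strain.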 The note with it: S. cerevisiae rad50 strain growth inhibition, active compounds read high. The procedure, abridged:
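A DNA repair-deficient yeast mutant serves as the test organism; compound-induced growth inhibition is calculated against vehicle-treated cells.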

A short description of assay [2]: NCI Yeast Anticancer Drug Screen. Data for the mec2-1 strain (AID 157). As to conditions: S. cerevisiae mec2-1 strain, active compounds read high. Summed up: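 Compounds were applied to mec2-1 yeast cells. Their growth was then compared with that of vehicle-treated cultures to give growth inhibition.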
Assay [3] is described as follows: NCI Yeast Anticancer Drug Screen. Data for the sgs1 mgt1 strain (AID 161).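 Further: 0% = growth of cultures given vehicle only.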 The note with it: S. cerevisiae sgs1 mgt1 strain, active compounds read high. The procedure, abridged: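 This yeast growth screen uses a strain with defined DNA-repair lesions; compound-treated growth is compared with vehicle-treated growth.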
A short description of assay [4]: NCI Yeast Anticancer Drug Screen. Data for the cln2 rad14 strain (AID 165).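 Further: 0% = growth equal to vehicle treated cultures.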 The note with it: S. cerevisiae cln2 rad14 strain, active compounds read high. Summed up: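 Strain: cln2 rad14 yeast, altered in cell cycle control and DNA damage repair. Read-out: growth inhibition vs vehicle.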
Assay [5] in a line: NCI Yeast Anticancer Drug Screen. Data for the bub3 strain (AID 167). As to conditions: S. cerevisiae bub3 mutant strain, active compounds read high. The procedure, abridged: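 Inhibition values come from growth of compound-treated mutant yeast normalised to vehicle-treated controls.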
Assay [6] can be described thus: NCI Yeast Anticancer Drug Screen. Data for the mlh1 rad18 strain (AID 175). As to conditions: S. cerevisiae mlh1 rad18 strain growth inhibition, active compounds read high. Summed up: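 A repair-deficient yeast strain is exposed to test compound, and growth is scored relative to vehicle-treated controls.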
[7] abbreviates: at 5.0 µM (retest, dose inferred, filed as 0.5).
The mark [8] stands for this setting: at 50.0 µM (retest, dose inferred, filed as 5.0).

Compounds without any hit were thinned out: in the full panel of roughly 79,000, 15% have a hit. A number with no mark means an inactive call. Calls of active or inactive are those of the source. No stated cut-off is given here; in the data, active means growth inhibition above about 70%; inactive means the rest.

For the compound `Oc1ccc2c(c1)CCc1ccccc1-2`, the growth inhibition in assay [1] (setting [7]) was 37%; in assay [1] (setting [8]) it was 98% (active); in assay [1] (at 50.0 µM), 95.6% (active); in assay [2] (setting [7]) it was 36%; in assay [2] (setting [8]) it was 98% (active); in assay [2] (at 50.0 µM), 75.5% (active). For the same compound, the growth inhibition is 11% in assay [3] (setting [7]); 88% (active) in assay [3] (setting [8]); 95.8% (active) in assay [3] (at 50.0 µM); 1% in assay [4] (setting [7]); 98% (active) in assay [4] (setting [8]); 99.2% (active) in assay [4] (at 50.0 µM). Further, the growth inhibition in assay [5] (setting [7]) is 83% (active); in assay [5] (setting [8]), 99% (active); in assay [5] (at 50.0 µM), 98.8% (active); in assay [6] (setting [7]) it was 75% (active); in assay [6] (setting [8]) it was 98% (active); in assay [6] (at 50.0 µM) it was 99.5% (active).

`CC(C)c1ccc(Nc2n[nH]c(=S)s2)cc1`: the growth inhibition in assay [1] (setting [7]) was 39%; in assay [1] (setting [8]), 82% (active); in assay [1] (at 50.0 µM) it was 86.1% (active); in assay [2] (setting [7]), 32%; in assay [2] (setting [8]), 79% (active); in assay [2] (at 50.0 µM) it was 83% (active). Further, the growth inhibition in assay [3] (setting [7]) is 35%; in assay [3] (setting [8]), 68%; in assay [3] (at 50.0 µM), 87.8% (active); in assay [4] (setting [7]), 22%; in assay [4] (setting [8]), 85% (active); in assay [4] (at 50.0 µM), 84.6% (active). Further, the growth inhibition in assay [5] (setting [7]) was 33%; in assay [5] (setting [8]) it was 94% (active); in assay [5] (at 50.0 µM) it was 87.5% (active); in assay [6] (setting [7]), 41%; in assay [6] (setting [8]), 82% (active); in assay [6] (at 50.0 µM), 84.1% (active).

With `COC(=O)c1nc(=S)[nH]c(C(=O)OC)c1C(=O)c1ccc(Cl)c(Cl)c1`, the growth inhibition in assay [1] (setting [7]) is -8%; in assay [1] (setting [8]), 98% (active); in assay [1] (at 50.0 µM), 99.5% (active); in assay [2] (setting [7]), -1%; in assay [2] (setting [8]), 98% (active); in assay [2] (at 50.0 µM), 99% (active). In addition, the growth inhibition in assay [3] (setting [7]) was 7%; in assay [3] (setting [8]), 98% (active); in assay [3] (at 50.0 µM), 99.3% (active); in assay [4] (setting [7]), 4%; in assay [4] (setting [8]), 95% (active); in assay [4] (at 50.0 µM), 98.5% (active). Besides, the growth inhibition in assay [5] (setting [7]) was 0%; in assay [5] (setting [8]), 98% (active); in assay [5] (at 50.0 µM) it was 98.2% (active); in assay [6] (setting [7]), 11%; in assay [6] (setting [8]), 99% (active); in assay [6] (at 50.0 µM) it was 99.2% (active).

For the compound `CCCCCCCCC(=O)OCCCC(CCC(CCC1CCCO1)OC(=O)CCCCCCCC)OC(=O)CCCCCCCC` (configuration not stated), the growth inhibition in assay [1] (setting [7]) is -19%; in assay [1] (setting [8]) it was 10%; in assay [1] (at 50.0 µM), 82.3% (active); in assay [2] (setting [7]), 3%; in assay [2] (setting [8]), 12%; in assay [2] (at 50.0 µM), 37%. Besides, the growth inhibition in assay [3] (setting [7]) was -12%; in assay [3] (setting [8]) it was 33%; in assay [3] (at 50.0 µM), 42.4%; in assay [4] (setting [7]), -17%; in assay [4] (setting [8]), 31%; in assay [4] (at 50.0 µM), 14.3%. The growth inhibition in assay [5] (setting [7]) was -7%; in assay [5] (setting [8]) it was 12%; in assay [5] (at 50.0 µM), 29.8%; in assay [6] (setting [7]), -2%; in assay [6] (setting [8]), 23%; in assay [6] (at 50.0 µM), 62.4%.

In the case of `OC(Cc1cc(CC(O)(C(F)(F)F)C(F)(F)F)nc(CC(O)(C(F)(F)F)C(F)(F)F)c1)(C(F)(F)F)C(F)(F)F`, the growth inhibition in assay [1] (setting [7]) was 8%; in assay [1] (setting [8]), 99% (active); in assay [1] (at 50.0 µM) it was 99.5% (active); in assay [2] (setting [7]), 1%; in assay [2] (setting [8]) it was 100% (active); in assay [2] (at 50.0 µM) it was 99.5% (active). The growth inhibition in assay [3] (setting [7]) is -9%; in assay [3] (setting [8]) it was 99% (active); in assay [3] (at 50.0 µM), 99.4% (active); in assay [4] (setting [7]), 29%; in assay [4] (setting [8]) it was 100% (active); in assay [4] (at 50.0 µM) it was 97.8% (active). The growth inhibition was -15% in assay [5] (setting [7]); 100% (active) in assay [5] (setting [8]); 99.3% (active) in assay [5] (at 50.0 µM); 19% in assay [6] (setting [7]); 99% (active) in assay [6] (setting [8]); 99.5% (active) in assay [6] (at 50.0 µM).

For `COc1ccc(NC(=O)/C(=C/N2C(=O)/C(=C/c3ccc(OC)c(OC)c3)NC2=S)C(C)=O)cc1`, the growth inhibition in assay [1] (setting [7]) was 5%; in assay [1] (setting [8]), 66%; in assay [1] (at 50.0 µM), 54.3%; in assay [2] (setting [7]), -3%; in assay [2] (setting [8]), 85% (active); in assay [2] (at 50.0 µM), 53.1%. Also, the growth inhibition in assay [3] (setting [7]) was -5%; in assay [3] (setting [8]), 86% (active); in assay [3] (at 50.0 µM), 51.9%; in assay [4] (setting [7]), -22%; in assay [4] (setting [8]), 51%; in assay [4] (at 50.0 µM) it was 37%. Moreover, the growth inhibition in assay [5] (setting [7]) is -21%; in assay [5] (setting [8]), 76% (active); in assay [5] (at 50.0 µM) it was 64.8%; in assay [6] (setting [7]) it was -6%; in assay [6] (setting [8]), 82% (active); in assay [6] (at 50.0 µM), 76.7% (active).

Regarding `Cc1cc(C(=O)c2ccc(Cl)cc2)ccc1O`, the growth inhibition in assay [1] (setting [7]) was 0%; in assay [1] (setting [8]), 4%; in assay [1] (at 50.0 µM) it was 72.4% (active); in assay [2] (setting [7]), -4%; in assay [2] (setting [8]), -2%; in assay [2] (at 50.0 µM), 57.5%. Further, the growth inhibition is 0% in assay [3] (setting [7]); 4% in assay [3] (setting [8]); 85.9% (active) in assay [3] (at 50.0 µM); -6% in assay [4] (setting [7]); -9% in assay [4] (setting [8]); 46% in assay [4] (at 50.0 µM). The growth inhibition is -3% in assay [5] (setting [7]); 0% in assay [5] (setting [8]); 24.8% in assay [5] (at 50.0 µM); -1% in assay [6] (setting [7]); -2% in assay [6] (setting [8]); 70.5% (active) in assay [6] (at 50.0 µM).

In the case of `CC(=O)Nc1ccc(C(=O)CCl)cc1`, the growth inhibition in assay [1] (setting [7]) is 98% (active); in assay [1] (setting [8]), 98% (active); in assay [1] (at 50.0 µM) it was 76.3% (active); in assay [2] (setting [7]) it was 96% (active); in assay [2] (setting [8]), 99% (active); in assay [2] (at 50.0 µM) it was 51.7%. The growth inhibition was 98% (active) in assay [3] (setting [7]); 99% (active) in assay [3] (setting [8]); 99% (active) in assay [3] (at 50.0 µM); 87% (active) in assay [4] (setting [7]); 93% (active) in assay [4] (setting [8]); 51.6% in assay [4] (at 50.0 µM). In addition, the growth inhibition is 99% (active) in assay [5] (setting [7]); 99% (active) in assay [5] (setting [8]); 7.6% in assay [5] (at 50.0 µM); 98% (active) in assay [6] (setting [7]); 99% (active) in assay [6] (setting [8]); 94.7% (active) in assay [6] (at 50.0 µM).

Consider `COc1ccc(Nc2nc3ccc(C(F)(F)F)cc3nc2C(=O)O)cc1`, for which the growth inhibition in assay [1] (setting [7]) is 10%; in assay [1] (setting [8]) it was 51%; in assay [1] (at 50.0 µM) it was 30.6%; in assay [2] (setting [7]), 13%; in assay [2] (setting [8]) it was 46%; in assay [2] (at 50.0 µM), 42.9%. For the same compound, the growth inhibition is 21% in assay [3] (setting [7]); 22% in assay [3] (setting [8]); 40.6% in assay [3] (at 50.0 µM); 31% in assay [4] (setting [7]); 37% in assay [4] (setting [8]); 68.3% in assay [4] (at 50.0 µM). Also, the growth inhibition is 7% in assay [5] (setting [7]); 12% in assay [5] (setting [8]); 60.5% in assay [5] (at 50.0 µM); 9% in assay [6] (setting [7]); 48% in assay [6] (setting [8]); 54.5% in assay [6] (at 50.0 µM).

The values are drawn from PubChem BioAssay (NCI).
